# Measurements: PubChem BioAssay AID1159580 (chemical genetic matrix, 2015)
# The campaign covered roughly 5,500 compounds. About 2,000 (36%) were called active. Not shown: some 18% with an inconclusive outcome. The list shows a part of the results. Values without a mark were called inactive. Cut-off read from the data, not from the text of the source: active = normalized growth mostly below about 0.91 (no sharp cut-off); inconclusive = no clear call, values can overlap the other calls; inactive = mostly above about 0.92.
# Experiment: chemical genetic growth profiling, strain panel (AID 1159580);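 note: tested at 20 µM; growth read once vehicle control cultures reached saturation at 30 °C; 1 = growth at the plate median or of vehicle wells; lower values mean less growth of the strain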
# Conditions: S. cerevisiae deletion strains, growth OD
structure (smiles),measurement,setting,value
O=c1oc2cc(O)ccc2s1,normalized growth,"locus YAL013W, strain DEP1, hits give low values",0.999
same,normalized growth,"locus YAL021C, strain ccr4, hits give low values",1.06
same,normalized growth,"locus YAL026C, strain drs2, hits give low values",1
same,normalized growth,"locus YAL030W, strain snc1, hits give low values",0.995
same,normalized growth,"locus YBL061C, strain skt5, hits give low values",1.01
same,normalized growth,"locus YBR009C, strain hhf1, hits give low values",0.972
same,normalized growth,"locus YBR021W, strain FUR4, hits give low values",1.03
same,normalized growth,"locus YBR023C, strain chs3, hits give low values",1.01
same,normalized growth,"locus YBR171W, strain sec66, hits give low values",1.02
same,normalized growth,"locus YBR229C, strain ROT2, hits give low values",0.966
same,normalized growth,"locus YBR231C, strain swc5, hits give low values",0.965
same,normalized growth,"locus YBR279W, strain paf1, hits give low values",0.999
same,normalized growth,"locus YCL011C, strain gbp2, hits give low values",0.988
same,normalized growth,"locus YCL016C, strain dcc1, hits give low values",0.993
same,normalized growth,"locus YCL029C, strain bik1, hits give low values",0.899 (active)
same,normalized growth,"locus YCL061C, strain MRC1, hits give low values",0.997
same,normalized growth,"locus YCL069W, strain vba3, hits give low values",1.01
same,normalized growth,"locus YCR088W, strain abp1, hits give low values",1.01
same,normalized growth,"locus YDL005C, strain med2, hits give low values",1.04
same,normalized growth,"locus YDL035C, strain GPR1, hits give low values",0.945
same,normalized growth,"locus YDL040C, strain nat1, hits give low values",1
same,normalized growth,"locus YDL074C, strain BRE1, hits give low values",0.962
same,normalized growth,"locus YDL101C, strain DUN1, hits give low values",0.967
same,normalized growth,"locus YDL134C, strain PPH21, hits give low values",0.972
same,normalized growth,"locus YDL185W, strain tfp1, hits give low values",0.955
same,normalized growth,"locus YDL192W, strain arf1, hits give low values",0.954
same,normalized growth,"locus YDR001C, strain nth1, hits give low values",1.01
same,normalized growth,"locus YDR069C, strain doa4, hits give low values",0.998
same,normalized growth,"locus YDR101C, strain arx1, hits give low values",0.899 (active)
same,normalized growth,"locus YDR137W, strain rgp1, hits give low values",1.02
same,normalized growth,"locus YDR150W, strain NUM1, hits give low values",0.993
same,normalized growth,"locus YDR159W, strain sac3, hits give low values",0.941
same,normalized growth,"locus YDR162C, strain NBP2, hits give low values",0.968
same,normalized growth,"locus YDR195W, strain ref2",1.12
same,normalized growth,"locus YDR297W, strain sur2, hits give low values",1.01
same,normalized growth,"locus YDR318W, strain mcm21, hits give low values",0.911 (active)
same,normalized growth,"locus YDR334W, strain swr1, hits give low values",1.01
same,normalized growth,"locus YDR335W, strain msn5, hits give low values",0.99
same,normalized growth,"locus YDR388W, hits give low values",0.947
same,normalized growth,"locus YDR392W, strain spt3, hits give low values",0.953
same,normalized growth,"locus YDR502C, strain sam2, hits give low values",0.934
same,normalized growth,"locus YEL003W, strain gim4, hits give low values",0.999
same,normalized growth,"locus YEL037C, strain rad23, hits give low values",0.998
same,normalized growth,"locus YEL061C, strain CIN8 (second series), hits give low values",1.01
same,normalized growth,"locus YEL061C, strain CIN8, hits give low values",0.98
same,normalized growth,"locus YER015W, strain faa2, hits give low values",0.975
same,normalized growth,"locus YER016W, strain bim1, hits give low values",0.989
same,normalized growth,"locus YER110C, hits give low values",0.968
same,normalized growth,"locus YER111C, strain swi4, hits give low values",0.996
same,normalized growth,"locus YER155C, strain BEM2 (second series), hits give low values",0.988
same,normalized growth,"locus YER155C, strain BEM2, hits give low values",0.973
same,normalized growth,"locus YER167W, strain BCK2, hits give low values",0.965
same,normalized growth,"locus YFR010W, strain ubp6, hits give low values",0.978
same,normalized growth,"locus YGL078C, strain dbp3, hits give low values",0.96
same,normalized growth,"locus YGL086W, strain mad1, hits give low values",0.932
same,normalized growth,"locus YGL167C, strain pmr1, hits give low values",1.02
same,normalized growth,"locus YGL173C, strain kem1, hits give low values",0.967
same,normalized growth,"locus YGL227W, strain vid30, hits give low values",1
same,normalized growth,"locus YGL240W, strain doc1, hits give low values",0.967
same,normalized growth,"locus YGL248W, strain PDE1, hits give low values",0.985
same,normalized growth,"locus YGL253W, strain hxk2, hits give low values",1
same,normalized growth,"locus YGR078C, strain PAC10, hits give low values",0.969
same,normalized growth,"locus YGR135W, strain pre9, hits give low values",0.898
same,normalized growth,"locus YGR229C, strain SMI1, hits give low values",0.965
same,normalized growth,"locus YGR252W, strain gcn5, hits give low values",0.956
same,normalized growth,"locus YHR013C, strain ard1, hits give low values",1.1
same,normalized growth,"locus YHR027C, strain rpn1, hits give low values",0.998
same,normalized growth,"locus YHR030C, strain SLT2, hits give low values",0.983
same,normalized growth,"locus YHR079C, strain IRE1 (second series), hits give low values",0.942
same,normalized growth,"locus YHR094C, strain hxt1, hits give low values",0.966
same,normalized growth,"locus YHR129C, strain ARP1, hits give low values",0.966
same,normalized growth,"locus YHR142W, strain chs7, hits give low values",1.04
same,normalized growth,"locus YHR200W, strain rpn10, hits give low values",0.927
same,normalized growth,"locus YIL066C, strain RNR3, hits give low values",0.946
same,normalized growth,"locus YIL073C, strain SPO22, hits give low values",0.996
same,normalized growth,"locus YIL125W, strain kgd1, hits give low values",0.982
same,normalized growth,"locus YIR030C, strain dcg1, hits give low values",0.962
same,normalized growth,"locus YJL092W, strain hpr5, hits give low values",0.988
same,normalized growth,"locus YJL095W, strain BCK1 (second series), hits give low values",1.02
same,normalized growth,"locus YJL095W, strain BCK1, hits give low values",0.933
same,normalized growth,"locus YJL115W, strain asf1, hits give low values",1.03
same,normalized growth,"locus YJL129C, strain trk1, hits give low values",1.03
same,normalized growth,"locus YJL134W, strain LCB3, hits give low values",0.976
same,normalized growth,"locus YJL154C, strain vps35, hits give low values",1.02
same,normalized growth,"locus YJL164C, strain tpk1, hits give low values",1.01
same,normalized growth,"locus YJL166W, strain qcr8, hits give low values",0.99
same,normalized growth,"locus YJL168C, strain set2, hits give low values",0.961
same,normalized growth,"locus YJL187C, strain SWE1 (second series), hits give low values",0.952
same,normalized growth,"locus YJL187C, strain SWE1, hits give low values",1
